Measured values: PubChem BioAssay (NCATS)
Inconclusive results are not listed. Where a call stands in place of a potency, no number is given. The source made the active and inactive calls. The call rests on the fitted dose curve; in most records, active means well fitted cell-killing curve with a large enough effect; inconclusive means small, poorly fitted or top-dose-only effect; inactive means no such curve, though single readings can be large or run the other way.

Assay: qHTS of pediatric cancer cell lines to identify multiple opportunities for drug repurposing: Primary screen for Rh41 cells (AID 1347108); further: nearly all actives have a fitted effect of over 70% in size
Settings: Rh41 rhabdomyosarcoma viability, CellTiter-Glo luminescence, 48 h; series mostly up to 46 µM
Outline: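 Viability was measured as metabolically active cells after 48 hours of treatment, read by CellTiter-Glo luminescence. Compounds were tested at multiple final concentrations, giving concentration-response curves.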
Potency means the concentration at half of the fitted maximal effect.

| Compound | Potency |
| --- | --- |
| CCCC(C)C1(CC)C(=O)N=C(S)NC1=O (centres undefined) | inactive |
| CC(C)NCC(O)c1ccc(N)c(C#N)c1 (centres undefined) | inactive |
| CCN(Cc1ccc(Cl)nc1)/C(=C/[N+](=O)[O-])NC | inactive |
| CN(C)CCc1c[nH]c2ccccc12 | inactive |
| CC(Cc1ccc2c(c1)OCO2)NO (centres undefined) | inactive |
| COc1cc(CC#N)cc(OC)c1OC | inactive |
| CC(C)=CCN1CC[C@@]2(C)c3cc(O)ccc3C[C@@H]1[C@@H]2C | inactive |
| O=C1CN2CCOC2(c2ccccc2Cl)c2cc(Cl)ccc2N1 (centres undefined) | inactive |
| CCCCC1C(=O)NC(=O)N(C2CCCCC2)C1=O (centres undefined) | inactive |
| Oc1ccc([C@H]2CNCc3c2ccc(O)c3O)cc1O | inactive |
| Cc1cccc(Cc2cnc[nH]2)c1C | inactive |
| COc1ccc(OC)c(CC(C)N)c1 (centres undefined) | inactive |
| C[N+]1(C)[C@@H]2CC[C@H]1CC(OC(=O)C(CO)c1ccccc1)C2 (some centres undefined) | inactive |
| Oc1c(Br)cc(Br)cc1Br | inactive |
| CCC(OC(C)=O)C(CC(C)NC)(c1ccccc1)c1ccccc1 (centres undefined) | 31 µM (active) |
| O=C(N[C@@H]1N=C(c2ccccc2F)c2cccc3c2N(CC3)C1=O)c1cc2ccccc2[nH]1 | inactive |
| CC(C(O)c1ccccc1)N(C)C/C=C/c1ccccc1 (centres undefined) | inactive |

| Compound | Potency |
| --- | --- |
| Cc1nc2ccccc2c(=O)n1-c1ccccc1Cl | inactive |
| O=C(CCCN1CCC(n2c(=O)[nH]c3ccccc32)CC1)c1ccc(F)cc1 | inactive |
| CN(C)C(=O)Oc1cc(OC(=O)N(C)C)cc(C(O)CNC(C)(C)C)c1 (centres undefined) | inactive |
| Nc1ccc(Cl)cc1C(=O)c1ccccc1F | inactive |
| CC1COC2(c3ccccc3Cl)c3cc(Cl)ccc3NC(=O)CN12 (centres undefined) | inactive |
| C[C@H](CN1CCOCC1)C(C(=O)N1CCCC1)(c1ccccc1)c1ccccc1 | 46.9 µM (active) |
| CN1CCC(N(Cc2ccccc2)c2ccccc2)CC1 | inactive |
| COc1ccc2[nH]cc(CCN(C(C)C)C(C)C)c2c1 | inactive |
| C[C@H]1CNCCc2ccc(Cl)cc21 | inactive |
| COc1cc(CC(C)N)cc2c1OCO2 (centres undefined) | inactive |
| ClCc1cccc(Cl)c1 | inactive |
| Nc1ccccc1C(=O)OCC(O)CO (centres undefined) | inactive |
| CN1C2CCC(C)(C)C1CC(OC(=O)C(O)(c1cccs1)c1cccs1)C2 (centres undefined) | inactive |
| C[N+]1(CCC(C(N)=O)(c2ccccc2)c2ccccc2)CCCCC1 | inactive |
| C[C@]12CC[C@H]3[C@@H](CC=C4C[C@@H](O)CC[C@@]43C)[C@@H]1CC[C@@H]2O | inactive |
| OC(O)C(Cl)(Cl)Cl | inactive |
| CNC(C)Cc1ccccc1OC (centres undefined) | inactive |
